High-throughput results deposited in PubChem BioAssay by several laboratories.
Only some compounds are listed: those with a hit (about 2% of all), similar ones and a draw of the others.
B2AR ag – beta2AR agonists driving receptor internalization, primary screen, cell-based, FAP fluorogen, flow cytometry; response, % (no concentration beside the values); hit rate 0.43% among 340,000; Am2.2-beta2AR cells; Beta-2 adrenergic receptor (Homo sapiens), P07550;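 active = response above a set limit, near 3 SD of response in nonfluorescent compounds, cut at about 42% in these data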
TLR9-MyD88 inh – inhibitors of TLR9-MyD88 association in cells, primary screen, cell-based, CHO, BLA complementation, fluorescence. Toll-like receptor 9 (Homo sapiens) + Myeloid differentiation primary response protein …. CCF4 FRET ratio. inhibition, % at 4.98 µM. hit rate 0.21% among 340,000;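 active = inhibition above the mean over all tested compounds plus 3 SD, cut at about 21% in these data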;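 note: 0% = DMSO only wells and 100% = clavulanate BLA inhibitor control wells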
TLR4-MyD88 BLA – inhibitors of TLR4-MyD88 association in cells, primary screen, cell-based, HeLa CL3-4, BLA complementation, FRET ratio; HeLa CL3-4 TLR4/MyD88 BLA complementation; inhibition, % at 8.4 µM; hit rate 0.18% among 200,000; in the data active = inhibition above about 25%;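 note: 0% = vehicle and 100% = reference inhibitor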
NOD2 RIPK2 PPI – NOD2-RIPK2 binding disruptors in cells, primary screen, fluorescence, CHO cells, BLA complementation; CCF4 ratio; inhibition, % at 4.98 µM; hit rate 0.38% among 360,000; in the data active = inhibition above about 21%;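 note: 0% = vehicle only and 100% = reference blocker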
Granule exo inh – LAMP-1 surface exposure blockers, TALL-104 cells – cell-based, flow cytometry, MLPCN library, primary screen; hit rate 0.66% among 360,000; inhibition, % at 10 µM; TALL-104 LAMP-1 surface exposure; cells stimulated with thapsigargin and PMA;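 active = inhibition above about 55%, limit read from the data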
ABHD5-PLIN5 inh – ABHD5-PLIN5 interaction inhibitors, primary screen, cell lysate, split luciferase complementation, luminescence; Perilipin-5 (Homo sapiens) + 1-acylglycerol-3-phosphate O-acyltransferase ABHD5 (Homo …; hit rate 0.78% among 360,000; Split G. princeps luciferase complementation, 4 h; AID 602281, 2012; inhibition, % at 4 µM;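 active = inhibition above the mean inhibition across every tested compound plus 3 SD, cut at about 22% in these data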;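 note: 0% = DMSO only wells and the 100% control is not disclosed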
ABHD5-PLIN5 conf – ABHD5-PLIN5 interaction inhibitors, confirmation, biochemical, luminescence; shares compounds with ABHD5-PLIN5 inh; inhibition, % at 4 µM; hit rate 67% among 2,200; in the data active = inhibition above about 23%;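 note: 0% = DMSO vehicle wells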
HNF4 split-luc – HNF4 dimerization inhibitors, counter-screen for ABHD5-PLIN5 interaction inhibitor project, biochemical, split-luciferase complementation, luminescence | hit rate 77% among 2,200 | inhibition, % at 4 µM | shares compounds with ABHD5-PLIN5 inh;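 active = mean inhibition across replicate wells exceeding the computed hit threshold, cut at about 13% in these data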;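 note: light from luciferase halves that rejoin when HNF4 fusion proteins dimerize; 0% = DMSO only wells and the 100% control is not given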
* = called active by the depositor; / = no result given.

SMILES	B2AR ag	TLR9-MyD88 inh	TLR4-MyD88 BLA	NOD2 RIPK2 PPI	Granule exo inh	ABHD5-PLIN5 inh	ABHD5-PLIN5 conf	HNF4 split-luc
Cc1ccc(C)c(S(=O)(=O)N2CCN(Cc3cc4c(cc3O)OCO4)CC2)c1	-2.3	8.0	/	-1.8	-2.9	25.2*	34.8*	64.9*
COc1ccccc1C1CC(c2cccs2)=Nc2ccccc2S1 (configuration not stated)	7.1	-0.1	5.4	7.1	-0.1	45.5*	-4.9	4.6
NC(=O)c1ccccc1NC(=O)COc1ccc(Cl)cc1	-1.6	2.9	/	1.7	3.8	46.3*	4.8	-1.8
COCC(=O)N1C[C@@H](C)[C@@H](OC)CN(C)C(=O)c2ccc(NC(=O)c3cnccn3)cc2OC[C@H]1C	/	/	/	-3.7	-5.6	5.7	/	/
CNC[C@@H]1OCc2ccccc2-c2c(n(C)c3ccccc23)C(=O)N([C@H](C)CO)C[C@@H]1C	/	-2.9	/	-12.9	1.5	5.4	/	/
NC(=O)c1ccsc1NC(=O)CSc1n[nH]c(N)n1	/	/	/	-0.3	8.0	-0.9	/	/
CCC(=O)Oc1cccc(C(=O)Nc2cccc(NC(=O)c3ccco3)c2)c1	-5.2	7.0	/	-5.8	10.3	1.1	/	/
CNC(=S)N(C)/N=C1/C(=O)N(Cc2c(Cl)cccc2Cl)c2ccccc21	28.7	13.7	/	11.4	-7.7	26.7*	-3.8	15.9*
Cc1nc(C(F)(F)F)ccc1C(=O)N1CCC1(C)C(=O)NS(=O)(=O)c1cccc(C#N)c1 (configuration not stated)	/	/	/	-2.4	-7.9	0.0	/	/
Cc1ccc(C(=O)/C=C/C(=O)O)cc1	5.0	-9.1	2.2	-2.9	50.2	93.4*	95.3*	105.9*
Cc1ccc(/C=C2/CNC/C(=C/c3ccc(C)cc3)C2=O)cc1	2.1	0.3	/	1.0	29.9	95.5*	100.0*	94.3*
COC(=O)C[C@H]1C[C@H]2c3cc(NC(=O)Nc4ccc(F)cc4)ccc3O[C@H]2[C@@H](CO)O1	/	-2.8	/	2.9	-9.0	5.9	/	/
CCCCn1nnnc1C1(C)CCC(=O)N1CCOC (configuration not stated)	/	/	/	-10.6	4.4	-4.0	/	/
COc1ccc2c(c1)C(=O)C1(CC2)OC1c1cccnc1 (configuration not stated)	/	4.3	/	-1.4	-4.5	-1.4	/	/
CCCCNC1C(CC)C(CCC)C(C#N)(C#N)C1(C#N)C#N (configuration not stated)	20.8	0.7	-4.1	3.0	2.1	28.5*	64.1*	52.6*
CC(C)(C)C(C(=O)NCc1ccccc1)N1CCN(CCN2CCOCC2)CC1 (configuration not stated)	/	/	/	-19.1	-2.9	4.8	/	/
CC(C)(C)OC(=O)NCCc1onc(-c2ccccc2F)c1C(=O)O	/	-11.3	/	-7.0	6.3	9.9	/	/
Cc1ccc(CC2S/C(=C(/C#N)C(=O)NCc3ccco3)N(c3ccccc3)C2=O)cc1 (configuration not stated)	-1.6	-0.7	-6.6	-14.7	-2.4	23.4*	10.1	12.8*
Cc1cccc(C)c1N1C(=O)c2ccccc2NC(=O)C1C(=O)Nc1ccc(N2CCOCC2)cc1 (configuration not stated)	/	/	/	-15.9	15.3	-5.1	/	/
CCN(c1ccccc1)S(=O)(=O)c1cc(C(=O)NCc2ccco2)ccc1C	13.0	-2.4	/	5.2	13.3	26.9*	12.5	13.6*
